Our source for the outcome and AC50 values is PubChem BioAssay (EPA / NIEHS).

The term AC50 denotes the concentration giving half of the maximal activity seen.

Records with an inconclusive call do not appear. Calls of active or inactive are those of the source. How the source made its calls, unless noted: active means hit-call score of the fitted dose curve at least 0.9, where 1 is the maximum; inactive means score below 0.9.

The nature of the first test: CCTE_Mundy_HCI_Cortical_Synap_Neur_Matur_CellBodySpotCount: CCTE's Synaptogenesis and Neurite Maturation Assay in rat cortical cells for Cell Body Spot Count, Mundy Lab (AID 2284223).
Settings: not given
A digest of the protocol:
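High-content imaging counts synaptophysin puncta on neuronal cell bodies per neuron after MAP2/synaptophysin immunostaining. Rat primary cortical cells, glia arrested with AraC at DIV 5, were exposed DIV 7–12; signal decrease measured against DMSO.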
Turning to `OC(Cc1ccccc1Cl)(Cn1[nH]cnc1=S)C1(Cl)CC1` (stereo not given), the molecule was classed as inactive.

Consider `Cc1cc(C(F)(C(F)(F)F)C(F)(F)F)ccc1NC(=O)c1cccc(I)c1C(=O)NC(C)(C)CS(C)(=O)=O`, for which the molecule was classed as inactive.

With `Cc1ccccc1OP(=O)(Oc1ccccc1C)Oc1ccccc1C`, the AC50 is 4.04 µM (active). For `CC(C)[C@@H](Nc1ccc(C(F)(F)F)cc1Cl)C(=O)OC(C#N)c1cccc(Oc2ccccc2)c1` (stereo not given in full), the molecule was called inactive. Still for that read-out and setting: next, `CS(=O)(=O)c1ccc(C(=O)C2C(=O)CCCC2=O)c(Cl)c1COCC(F)(F)F`: “inactive”. Still for that read-out and setting: to `NC(=O)c1ccc(N)nc1` belongs “inactive”. Turning to `CNC(=O)CSP(=O)(OC)OC`, the molecule was classed as inactive.

For `CC1(C)[C@H](C(=O)O[C@H](C#N)c2cccc(Oc3ccccc3)c2)[C@@H]1/C=C(\Cl)C(F)(F)F`, the AC50 is 3.52 µM (active).

Consider `CCOCn1c(-c2ccc(Cl)cc2)c(C#N)c(Br)c1C(F)(F)F`, for which the AC50 was 18.9 µM (active).

Another test is described as follows: CCTE_Mundy_HCI_hNP1_Pro_ResponderAvgInten: CCTE's Proliferation Assay in human neuroprogenitor cells, Mundy Lab (AID 2284224; active means hit-call score of the fitted dose curve at least 0.9, where 1 is the maximum;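 further: human neural progenitor cells hNP1 derived from WA09 embryonic stem cells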).
Settings: not given
The method in brief: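 Proliferation was scored as BrdU labelling intensity in human neural progenitors derived from WA09 embryonic cells, measured 26.25 hours after chemical dosing. Activity was fitted relative to DMSO.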
On to `OC(Cc1ccccc1Cl)(Cn1[nH]cnc1=S)C1(Cl)CC1` (stereo not given), for which the AC50 was 31.6 µM (active). Regarding `Cc1cc(C(F)(C(F)(F)F)C(F)(F)F)ccc1NC(=O)c1cccc(I)c1C(=O)NC(C)(C)CS(C)(=O)=O`, the molecule was classed as inactive. Regarding `Cc1ccccc1OP(=O)(Oc1ccccc1C)Oc1ccccc1C`, the AC50 is 25.8 µM (active).

For the molecule `CC1(C)[C@H](C(=O)O[C@H](C#N)c2cccc(Oc3ccccc3)c2)[C@@H]1/C=C(\Cl)C(F)(F)F`, the molecule was classed as inactive.

For the molecule `CCOCn1c(-c2ccc(Cl)cc2)c(C#N)c(Br)c1C(F)(F)F`, the AC50 is 9.2 µM (active).

Another test in a line: BSK_BT_PBMCCytotoxicity: PBMC Cytotoxicity Assessment in the BioMAP Diversity Plus: BT Assay (AID 2284225).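 Further: PBMC viability measured by Alamar Blue dye reduction fluorescence.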 The following applies: primary human B cells with PBMC. The method in brief:
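Viability by Alamar Blue reduction (6 h, ex/em 546/580 nm) after 90 h culture of SEB/TSST-1-activated PBMC (20 ng/mL each) given compound 1 h before activation. DMSO served as baseline for curve fitting.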
On to `OC(Cc1ccccc1Cl)(Cn1[nH]cnc1=S)C1(Cl)CC1` (stereo not given), for which the outcome was inactive. On the same count and under the same terms, to `O=C(O)COc1cc(Cl)c(Cl)cc1Cl` belongs “inactive”; to `CCOP(=O)(OCC)OC(=CCl)c1ccc(Cl)cc1Cl`, “inactive”. In the case of `Cc1ccc2nc3sc(=O)sc3nc2c1`, the outcome was inactive.

In the case of `CC(C=O)Cc1ccc2c(c1)OCO2` (stereo not given), the result was inactive. Same read-out and setting: next, `Cc1ccccc1OP(=O)(Oc1ccccc1C)Oc1ccccc1C`: “inactive”. Turning to `CCOC(=O)CCN(SN(C)C(=O)Oc1cccc2c1OC(C)(C)C2)C(C)C`, the AC50 is 25.9 µM (active). For the molecule `CCC(C)(C#N)N=NC(C)(C#N)CC` (stereo not given), the outcome was inactive. With `Cc1ccc(OP(=O)(Oc2ccc(C)cc2C)Oc2ccc(C)cc2C)c(C)c1`, the AC50 was 5.32 µM (active).

In the case of `Cc1c([N+](=O)[O-])c(C)c([N+](=O)[O-])c(C(C)(C)C)c1[N+](=O)[O-]`, the outcome was inactive.

On to `O=[N+]([O-])c1cccc2ccccc12`, for which the result was inactive. On the same count and under the same terms, to `CC(C)(COCC1CO1)COCC1CO1` (stereo not given) belongs “inactive”; to `CCN(CC)C(=O)C(Cl)=C(C)OP(=O)(OC)OC`, “inactive”.

As to `C#CCOC(=O)/C=C(C)/C=C/CC(C)CCCC(C)C` (stereo not given), the result was inactive. Regarding `OC(Cc1ccccc1Cl)(Cn1cncn1)C1(Cl)CC1` (stereo not given), the outcome was inactive. The same measure, in the same setting: to `CC1(C)[C@H](C(=O)O[C@H](C#N)c2cccc(Oc3ccccc3)c2)[C@@H]1/C=C(\Cl)C(F)(F)F` belongs “inactive”; to `CCCCN(CCCC)C(=S)[S-].CCCCN(CCCC)C(=S)[S-].[Ni+2]`, “inactive”; to `Cc1cc(Cl)ccc1N`, “inactive”.

For `c1ccc(-c2cccc(-c3ccccc3)c2)cc1`, the AC50 was 32.8 µM (active). Regarding `Oc1c(Br)cc(Br)cc1Br`, the outcome was inactive. Still for that read-out and setting: next, `NC(=O)CCl`: “inactive”.
